Experimental data published in PubChem BioAssay AID1159580 (chemical genetic matrix, 2015).
The whole screen tested about 5,500 compounds, of which about 2,000 (36%) were called active. Another 18% or so got no clear call; they are omitted. Rule as the data show it: active = normalized growth mostly below about 0.91 (no sharp cut-off); inconclusive = no clear call, values can overlap the other calls; inactive = mostly above about 0.92. The list shows a part of the results.

Test: chemical genetic growth profiling, strain panel (AID 1159580);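 also: tested at 20 µM; growth read once vehicle control cultures reached saturation at 30 °C; 1 = growth at the plate median or of vehicle wells; lower values mean less growth of the strain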
Conditions: growth OD

Measured: normalized growth

N[C@H](Cc1ccccc1)C(=O)O
inactive: S. cerevisiae deletion strains, locus YJR043C, strain POL32, active compounds read low 1.01 | S. cerevisiae deletion strains, locus YJR066W, strain TOR1, active compounds read low 0.943 | S. cerevisiae deletion strains, locus YKL009W, strain mrt4, active compounds read low 1.01 | S. cerevisiae deletion strains, locus YKL068W, active compounds read low 1.01 | S. cerevisiae deletion strains, locus YKL085W, strain MDH1 (second series), active compounds read low 1.01 | S. cerevisiae deletion strains, locus YKL085W, strain MDH1, active compounds read low 1.01 | S. cerevisiae deletion strains, locus YKL160W, strain elf1, active compounds read low 1.04 | S. cerevisiae deletion strains, locus YKL190W, strain CNB1, active compounds read low 1.02 | S. cerevisiae deletion strains, locus YKR001C, strain vps1, active compounds read low 0.997 | S. cerevisiae deletion strains, locus YKR026C, strain gcn3, active compounds read low 0.988 | S. cerevisiae deletion strains, locus YKR091W, strain srl3, active compounds read low 1 | S. cerevisiae deletion strains, locus YLL001W, strain dnm1, active compounds read low 0.973 | S. cerevisiae deletion strains, locus YLL026W, active compounds read low 0.984 | S. cerevisiae deletion strains, locus YLL041C, strain sdh2, active compounds read low 1 | S. cerevisiae deletion strains, locus YLR027C, strain aat2, active compounds read low 1 | S. cerevisiae deletion strains, locus YLR039C, strain RIC1, active compounds read low 1.02 | S. cerevisiae deletion strains, locus YLR058C, strain SHM2, active compounds read low 1.02 | S. cerevisiae deletion strains, locus YLR102C, strain apc9, active compounds read low 0.995 | S. cerevisiae deletion strains, locus YLR113W, strain HOG1, active compounds read low 1.05 | S. cerevisiae deletion strains, locus YLR221C, strain rsa3, active compounds read low 0.975 | S. cerevisiae deletion strains, locus YLR258W, strain gsy2, active compounds read low 1.03 | S. cerevisiae deletion strains, locus YLR262C, strain YPT6 (second series), active compounds read low 0.987 | S. cerevisiae deletion strains, locus YLR262C, strain YPT6, active compounds read low 1.04 | S. cerevisiae deletion strains, locus YLR268W, strain sec22, active compounds read low 0.994 | S. cerevisiae deletion strains, locus YLR320W, strain mms22, active compounds read low 0.949 | S. cerevisiae deletion strains, locus YLR330W, strain CHS5, active compounds read low 1.02 | S. cerevisiae deletion strains, locus YLR342W, strain FKS1 (second series), active compounds read low 1 | S. cerevisiae deletion strains, locus YLR342W, strain FKS1, active compounds read low 1.02 | S. cerevisiae deletion strains, locus YLR357W, strain rsc2, active compounds read low 1.01 | S. cerevisiae deletion strains, locus YLR370C, strain arc18, active compounds read low 1 | S. cerevisiae deletion strains, locus YLR371W, strain rom2, active compounds read low 0.982 | S. cerevisiae deletion strains, locus YLR384C, strain iki3, active compounds read low 0.991 | S. cerevisiae deletion strains, locus YLR418C, strain cdc73, active compounds read low 0.975 | S. cerevisiae deletion strains, locus YML016C, strain PPZ1, active compounds read low 1.01 | S. cerevisiae deletion strains, locus YML032C, strain rad52, active compounds read low 0.986 | S. cerevisiae deletion strains, locus YML120C, strain ndi1, active compounds read low 0.987 | S. cerevisiae deletion strains, locus YML124C, strain tub3, active compounds read low 0.997 | S. cerevisiae deletion strains, locus YMR058W, strain fet3, active compounds read low 0.987 | S. cerevisiae deletion strains, locus YMR078C, strain ctf18, active compounds read low 1 | S. cerevisiae deletion strains, locus YMR125W, strain sto1, active compounds read low 1 | S. cerevisiae deletion strains, locus YMR129W, active compounds read low 0.978 | S. cerevisiae deletion strains, locus YMR205C, strain PFK2, active compounds read low 0.985 | S. cerevisiae deletion strains, locus YMR223W, strain ubp8, active compounds read low 1.01 | S. cerevisiae deletion strains, locus YMR231W, strain pep5, active compounds read low 0.984 | S. cerevisiae deletion strains, locus YMR263W, strain SAP30, active compounds read low 1.01 | S. cerevisiae deletion strains, locus YMR307W, strain GAS1, active compounds read low 1.01 | S. cerevisiae deletion strains, locus YNL067W, strain RPL9B, active compounds read low 1.02 | S. cerevisiae deletion strains, locus YNL071W, strain lat1, active compounds read low 0.983 | S. cerevisiae deletion strains, locus YNL128W, strain TEP1, active compounds read low 1.02 | S. cerevisiae deletion strains, locus YNL153C, strain GIM3, active compounds read low 1.03 | S. cerevisiae deletion strains, locus YNL183C, strain NPR1, active compounds read low 0.988 | S. cerevisiae deletion strains, locus YNL209W, strain ssb2, active compounds read low 1.02 | S. cerevisiae deletion strains, locus YNL233W, strain BNI4, active compounds read low 1.01 | S. cerevisiae deletion strains, locus YNL248C, strain rpa49, active compounds read low 1 | S. cerevisiae deletion strains, locus YNL250W, strain rad50, active compounds read low 1 | S. cerevisiae deletion strains, locus YNL271C, strain bni1, active compounds read low 1.01 | S. cerevisiae deletion strains, locus YNL298W, strain CLA4, active compounds read low 1.02 | S. cerevisiae deletion strains, locus YNL307C, strain MCK1, active compounds read low 0.993 | S. cerevisiae deletion strains, locus YNL322C, strain KRE1 (second series), active compounds read low 1.03 | S. cerevisiae deletion strains, locus YNR049C, strain mso1, active compounds read low 1 | S. cerevisiae deletion strains, locus YNR052C, strain pop2, active compounds read low 1.01 | S. cerevisiae deletion strains, locus YOL006C, strain TOP1, active compounds read low 1.03 | S. cerevisiae deletion strains, locus YOL012C, strain htz1 2.29 | S. cerevisiae deletion strains, locus YOL147C, strain pex11, active compounds read low 1.01 | S. cerevisiae deletion strains, locus YOR001W, strain rrp6, active compounds read low 0.943 | S. cerevisiae deletion strains, locus YOR061W, strain CKA2, active compounds read low 1.02 | S. cerevisiae deletion strains, locus YOR069W, strain VPS5, active compounds read low 1.01 | S. cerevisiae deletion strains, locus YOR070C, strain gyp1, active compounds read low 0.983 | S. cerevisiae deletion strains, locus YOR080W, strain dia2, active compounds read low 0.988 | S. cerevisiae deletion strains, locus YOR083W, strain WHI5, active compounds read low 0.991 | S. cerevisiae deletion strains, locus YOR106W, strain vam3, active compounds read low 1.03 | S. cerevisiae deletion strains, locus YOR136W, strain idh2, active compounds read low 1 | S. cerevisiae deletion strains, locus YOR144C, strain elg1, active compounds read low 0.999 | S. cerevisiae deletion strains, locus YOR184W, strain ser1, active compounds read low 0.994 | S. cerevisiae deletion strains, locus YOR231W, strain MKK1, active compounds read low 1.08 | S. cerevisiae deletion strains, locus YOR265W, strain rbl2, active compounds read low 0.992 | S. cerevisiae deletion strains, locus YOR270C, strain vph1, active compounds read low 0.986 | S. cerevisiae deletion strains, locus YOR290C, strain snf2, active compounds read low 1.02 | S. cerevisiae deletion strains, locus YOR316C, strain cot1, active compounds read low 1 | S. cerevisiae deletion strains, locus YPL051W, strain arl3, active compounds read low 1.01 | S. cerevisiae deletion strains, locus YPL078C, strain atp4, active compounds read low 1.03 | S. cerevisiae deletion strains, locus YPL106C, strain sse1, active compounds read low 1.03 | S. cerevisiae deletion strains, locus YPL240C, strain hsp82, active compounds read low 0.994 | S. cerevisiae deletion strains, locus YPL256C, strain CLN2, active compounds read low 1.06 | S. cerevisiae deletion strains, locus YPR119W, strain clb2, active compounds read low 0.995 | S. cerevisiae deletion strains, locus YPR141C, strain kar3, active compounds read low 1 | S. cerevisiae deletion strains, locus YPR163C, strain tif3, active compounds read low 1 | S. cerevisiae deletion strains, locus YPR167C, strain met16, active compounds read low 1 | S. cerevisiae deletion strains, strain wtn01, active compounds read low 0.996 | S. cerevisiae strains, strain wild type, active compounds read low 1.01
